Bioassay records: PubChem, National Center for Advancing Translational Sciences (NCATS)
Compounds with a hit are over-represented: about 6.2% of the library has one in this group of screens.
Marburg entry inh: blocks Marburg virus binding to or entry into cells | AID 540276 | Marburg virus pseudotyped entry inhibition, cell reporter | hit rate 1.8% among 300,000 | Potency, µM (highest dose often 37.8 µM), inactives show top-dose activity change, negative = inhibition, hits mostly inhibitors; calls by dose curve; tested in HEK293 cells; further: potency means the concentration at half of the fitted maximal effect
HCMV inh: inhibitors of human cytomegalovirus; HFF cells, HCMV-luciferase reporter, 72 h; active compounds read low; activity change, negative = inhibition, % at 57.5 µM; hit rate 4.5% among 410,000; AID 1259415; in the data active means activity change below about -60%; inconclusive means no clear call, values can overlap the other calls; inactive means above about -39%
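Compounds were evaluated in HFFs infected with an HCMV luciferase reporter virus (MOI 1 PFU/cell). Luciferase in lysates collected 72 h post infection served as the replication measure.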
FMDV antiviral: antivirals against foot and mouth disease virus. FMDV antiviral cell-based qHTS. Potency, µM (highest dose often 57.9 µM), for the others: top-dose activity change, negative = inhibition, most hits filed as inhibitors. hit rate 1.2% among 410,000; calls by dose curve; tested in HEK293T cells; further: read-out not given here; potency means the concentration at half of the fitted maximal effect; nearly all actives have a fitted effect of over 45% in size
LASV entry inh: blocks Lassa virus binding to or entry into cells; Lassa virus pseudotype entry inhibition, cell reporter; Potency, µM (highest dose often 37.9 µM), for inactives: at the highest dose activity change, negative = inhibition, actives largely listed as inhibitors; hit rate 1.2% among 300,000; AID 540256; calls by dose curve; tested in HEK293 cells; further: potency means the concentration at half of the fitted maximal effect; nearly all actives have a fitted effect of over 50% in size
Numbers without * were called inactive; ? = inconclusive; nt = no result shown; [ ] = another dose, or the depositor's remark. On the % scale 0 is the no-effect control and ±100 the full control effect.

SMILES	Marburg entry inh	HCMV inh	FMDV antiviral	LASV entry inh
O=C(NC1CCCCCCC1)C1CCN(c2nc3ccccc3o2)CC1	?	-88*	14µM*	?
C=C1C(=O)OC2CC3(C)OC3CCC(C)=CC(OC(C)=O)C12 (stereo unspecified)	?	0	35µM*	?
Cc1nc(N)sc1C(=O)N/N=C/c1ccccc1[N+](=O)[O-]	nt	83	nt	nt
COc1ccccc1-c1noc(CSc2nc3ccc(C)cc3[nH]2)n1	?	-28	?	?
O=C(O)CN(CC(=O)O)CC1=CC2C(=CC1=O)Oc1cc(O)c(CN(CC(=O)O)CC(=O)O)cc1C21OC(=O)c2ccccc21 (stereo unspecified)	nt	nt	-1%	nt
CN(C)S(=O)(=O)c1ccc(NC(=S)NC(=O)Cc2ccccc2)cc1	-1%[46.1 µM]	-63*	-17%	23%[46.1 µM]
Cc1coc2c(O)cc3c(c12)O[C@@]1(N2CCCCC2)C(=O)NCCC[C@@H]31	-27%	nt	nt	nt
COc1ccccc1CNc1ncc(-c2ccc(F)cc2)n1C	nt	-14	14%	nt
CC(C)(C)OC(=O)N/N=C\c1cccnc1	20%[46.1 µM]	-11	3%	13%
Cc1ccc(CSCc2nc3ccccc3[nH]2)cc1	?	?	-1%	?
CCC(=O)N1CCC1(C)C(=O)Nc1cc(OC)ccc1OC (stereo unspecified)	nt	17	-16%	nt
O=C(Nc1nc2ccccc2[nH]1)c1ccccc1F	0.32µM*	-79*	3.2µM*	0.28µM*
COc1ccc(-c2nc3cc(NC(=O)COc4ccc(F)cc4)ccc3o2)cc1	?	36	11%	25%[46.1 µM]
C[C@H]1[C@H](N=[N+]=[N-])[C@H](O)CCO[C@@H]1c1ccccc1	13%[14.2 µM]	nt	nt	nt
CCCCn1c(CN(C)Cc2ccccc2)nc2c1c(=O)n(C)c(=O)n2C	?	?	?	-18%
Cc1cc(C)c(C#N)c(SCc2nnc(-c3ccccc3)o2)n1	1.2µM*	-93*	?	1.2µM*
CNc1ccc(Br)cc(C(=O)/C=C/c2cc(OC)ccc2OC)c1=O	?	-102*	20µM*	?
Cc1ccccc1C(=O)Nc1ccc(C(=O)OCc2cc(=O)n3nc(C4CC4)sc3n2)cc1	nt	-81*	13µM*	?
O=C(CN1C2=NCCCN2c2ccccc21)c1ccc([N+](=O)[O-])cc1	?	-66*	-4%	-14%
CCC(=O)N1c2ccc(S(=O)(=O)CCC(=O)Nc3ccc(Br)c(C)c3)cc2CC1C (stereo unspecified)	3%[46.1 µM]	-72*	0%	-19%[46.1 µM]
COC(=O)c1c(NC(=O)c2ccccc2N(C)S(=O)(=O)c2ccccc2)sc2c1CCCC2	4.5µM*	?	10%	?
CCN1CCN(CC2COc3ccccc3O2)CC1 (stereo unspecified)	nt	-64*	-11%	nt
COc1ccc(-n2c(C)c(C(C)=O)c3cc(OC(=O)c4ccc(C)cc4)ccc32)cc1	nt	-75*	-18%	-24%[46.1 µM]
Cc1nc(NCc2cnn(C)c2C)sc1-c1ccn(CC2COc3ccccc3O2)n1 (stereo unspecified)	nt	nt	-29%	nt
Cn1c(N)c(C(=O)NCc2ccccc2Cl)sc1=S	-17%	5	0%	5%
SMILES	Marburg entry inh	HCMV inh	FMDV antiviral	LASV entry inh
Cc1cc(C2=NNC(=Nc3ccccc3)SC2)c(C)n1C	nt	31	41%	nt
COc1cc(SC)ccc1C(=O)N1CCC(Cc2ccccc2)CC1	?	nt	-25%	8.2µM*
Cc1nn(-c2ccccc2)c2nc(C3CC3)cc(C(=O)Nc3ccccc3F)c12	nt	-27	-14%	-12%[46.1 µM]
C=CCNc1cccc2c1S(=O)(=O)N[C@H](C)CO2	nt	11	nt	nt
CCC(C(=O)Nc1ccccc1Cl)n1nc(C)c2c(C)n(-c3ccccc3)nc2c1=O (stereo unspecified)	?	-80*	-10%	2%[46.1 µM]
COC(=O)C1(CCSC)NC(c2ccc(O)cc2)C2C(=O)N(c3ccc4c(c3)OCCO4)C(=O)C21 (stereo unspecified)	7%	38	-2%	-1%
O=C(c1ccc(COc2ccc(Cl)cc2)o1)N1N=C(C(F)F)CC1(O)C(F)F (stereo unspecified)	-30%	-70*	?	-16%
CCOc1ccc(-c2oc3ccccc3c(=O)c2O)cc1OCC	-26%[46.1 µM]	-65*	34%	?
O=c1c2ccccc2nc(/C=C\c2cccc(Br)c2)n1-c1ccc(O)cc1	nt	-92*	-5%	?
CC(=O)/C(N=Nc1ccc2c(c1)OCCO2)=C(\C)O	?	-71*	1.3µM*	?
Cc1ccc(NC(=O)c2c(C)oc3ccc(O)c(CN4CCCCC4)c23)cc1	?	-65*	-15%	?
CC(C)NCC(=O)Nc1c2c(nc3ccccc13)CCC2	?	24	-21%	-13%[46.1 µM]
O=C(NCCc1csc2nc(-c3ccccc3F)nn12)c1ccco1	nt	8	3%	9%[46.1 µM]
O=C1CCCN2N=C(SCC(=O)Nc3cccc(Cl)c3)SC2=N1	-27%[46.1 µM]	-81*	-23%	-23%[46.1 µM]
CC1CCCCN1Cc1nc2c(c(=O)n(C)c(=O)n2C)n1CCc1ccccc1 (stereo unspecified)	-6%	-67*	-28%	-13%
CCCCn1nnnc1C(c1cc2ccccc2o1)N1CCN(C(=O)OC(C)(C)C)CC1 (stereo unspecified)	nt	16	-8%	nt
CCc1cc2c(cc3c(=O)n(CCCC(=O)NCc4cccc(Br)c4)ncn32)s1	0%[46.1 µM]	7	-28%	nt
Cc1cc(C)n2cc(CSc3nnnn3-c3ccccc3)nc2n1	1%	-71*	-18%	-3%
COc1ccc(C(=O)Nc2ccc(Nc3ccccc3)cc2)cc1[N+](=O)[O-]	nt	-18	35µM*	nt
CCOc1ccccc1C1NC(=O)NC(C)=C1C(=O)OC1CCCC1C (stereo unspecified)	?	-68*	-23%	?
Cc1ccc(S(=O)(=O)NCc2ccncc2)cc1C	?	-68*	3%	?
COc1c(N2CCN(C(=S)NCc3ccccc3)C(C)C2)c(F)cc2c(=O)c(C(=O)O)cn(C3CC3)c12 (stereo unspecified)	-23%	-67*	-23%	11%
COc1ccccc1CNc1ncncc1-c1ccc(C(=O)N(C)C)cc1	nt	nt	-2%	nt
C=C(C)CCCN1C=C(C(C)=O)C(c2ccccc2)NC1=O (stereo unspecified)	2%[14.2 µM]	nt	nt	nt
Cc1oc(-c2ccc(Cl)cc2)nc1CN1CCC(C(=O)NCCCN2CCN(c3cccc(Cl)c3)CC2)CC1	?	?	25µM*	?
CCc1ccc(NC(=O)C2CCC(CNS(=O)(=O)c3ccc4c(c3)CC(C)N4C(C)=O)CC2)cc1 (stereo unspecified)	nt	29	18µM*	-1%[46.1 µM]
CCN(CC)c1nc2ccccc2nc1C(=O)Nc1cc(OC)c(OC)c(OC)c1	nt	-3	?	-18%[46.1 µM]
CCN1CCN(c2cc(N3CCCC3)c(F)cc2[N+](=O)[O-])CC1	21µM*	?	-11%	?
